# Experiments:
# Format in all cases: functional
# Plasmodium falciparum [1] = test: GSK_TCMDC: Inhibition of Plasmodium falciparum 3D7 in whole red blood cells, using parasite LDH activity as an index of growth. Test compounds present at 2uM
# Plasmodium falciparum [2] = test: GSK_TCMDC: Inhibition of Plasmodium falciparum Dd2 in whole red blood cells, using parasite LDH activity as an index of growth. Test compounds present at 2uM
# HepG2 = test: GSK_TCMDC: Percent inhibition of human HepG2 cell line. Test compounds present at 10uM.
Structure (SMILES),Inhibition (Plasmodium falciparum [1]) [%],Inhibition (Plasmodium falciparum [2]) [%],Inhibition (HepG2) [%]
Cc1nc2nc(N)nc(N)c2c(C)c1Cc1cccc(F)c1.Cl,96,1,65
CCN(CCCN1CCCCC1)c1cc(C)nc(Nc2ccc(OC)cc2)n1.O=C(O)C(F)(F)F,100,24,23
N#Cc1ccc(N/C(=N\c2ccc(-c3ccccc3)cc2)NC2CCCc3ccccc32)c(O)c1 (stereo not given),99,98,0
Cl.N=C(N)NN=Cc1c2ccccc2c(Cl)c2ccc(Cl)cc12,98,89,97
O=C(NC1CCCCC1)C1CCCN(C(=O)c2ccc(O)c(-c3ccc(Cl)c(Cl)c3)c2)C1 (stereo not given),89,42,22
Cc1nc2c(Nc3nc(-c4ccncc4)cs3)ncnc2n1-c1ccccc1Cl,97,96,14
CC1(C)N=C(N)N=C(N)N1c1cccc(Cl)c1.Cl,96,96,69
CCOC(=O)c1ccc(NCc2ccccn2)cc1,99,0,0
Br.CCCOc1ccc(OCCCON2C(=N)N=C(N)NC2(C)C)cc1,96,94,59
CC(O)C1CCCCN1C(=O)c1ccc(-c2cccc(-c3nc4cc(F)ccc4[nH]3)c2)cc1 (stereo not given),100,97,30
CCOc1ccc(C(=O)Nc2cc(Cl)ccc2O)cc1Cl,83,84,11
O=C(COc1cccc([N+](=O)[O-])c1)Nc1ccc(-c2nc3ccccc3[nH]2)cc1,99,5,12
CN1CCC(Oc2ccc(Nc3nccc(NCC(O)c4ccccc4)n3)cc2Cl)CC1 (stereo not given),100,99,46
FC(F)(F)c1ccc2[nH]c(-c3cccc(-c4ccc(CNCCc5ccncc5)cc4)c3)nc2c1.O=C(O)C(F)(F)F,99,100,23
CCN(CCCN1CCCCC1)c1cc(C)nc(Nc2cc(Cl)ccc2C)n1.O=C(O)C(F)(F)F,99,37,36
Cc1cc(N[C@@H](CC(C)C)C(=O)Nc2ccccc2)nc(NCC2CCCCC2)n1.O=C(O)C(F)(F)F,100,95,8
COc1ccc(N2CCN(CCCCNC(=O)c3ccc(NC(=O)c4cc(C(F)(F)F)cc(C(F)(F)F)c4)cc3)CC2)c(OC)c1,100,99,30
Cc1cccc2nc(-c3ccc(-c4ccc(CN5CCCC(N)C5)cc4)s3)[nH]c12.O=C(O)C(F)(F)F (stereo not given),100,100,29
CCCNCc1ccc(-c2ccc(CN(C(=O)c3nn(-c4ccccc4)nc3C)C3CCOCC3)cc2)nc1.O=C(O)C(F)(F)F,98,0,14
Cc1ccc2[nH]c(-c3ccccc3Nc3ccnc4cc(-c5nccs5)ccc34)nc2c1.Cl,100,100,40
CCCCOc1ccc(/C=C/c2ccc(-c3c(C)[nH]c(C)c(Cl)c3=O)s2)cc1,97,96,0
CCN(CC)c1cc(C)c2cc(NC(=O)c3cc(=O)c4ccccc4o3)ccc2n1,97,67,14
CC(C)(CNC(=O)[C@@H]1CCCCN1)c1nc(-c2ccc(Cl)c(O)c2)c(-c2ccncc2)[nH]1.Cl,97,96,0
COc1cccc2c(NN=Cc3ccccc3F)ccnc12,96,37,6
COc1cc(Cc2cnc(N)nc2N)ccc1OCc1cccc(Oc2ccccc2)c1,84,21,18
Clc1ccc(CNc2ccnc(NCc3cccnc3N3CCCC3)n2)c(Cl)c1,85,53,37
Clc1ccccc1OCc1ccccn1,85,2,2
Fc1ccc(Nc2ccnc3cc(-c4cccc(CN5CCCCC5)c4)ccc23)c(Cl)c1,91,58,3
CCCCc1ccc(-c2ccc(-c3c(C)[nH]c(C)c(Br)c3=O)cn2)cc1.Cl,98,96,0
CCOc1cc(C(=O)NCCN(CC)c2cccc(C)c2)ccc1-c1nc2cc(Cl)ccc2[nH]1,100,80,0

# From ChEMBL document CHEMBL1157539, “Thousands of chemical starting points for antimalarial lead identification” (Nature, 2010)
